The values that follow come from PubChem BioAssay.

SMILES strings stand for the structures.

The target of the first test is Torsin-1A (Homo sapiens) (UniProt O14656). In words: torsin A mutant lysate binding on microarrays – cell lysate, small-molecule microarray, COS7 lysate, 635/667 nm fluorescence, primary screen (AID 1150).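 Further: score pools 667 nm emission and signal to noise measuring lysate protein binding.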 To be noted: COS7 hTOR1A mutant lysate, 635 nm fluorescence, higher = more signal.
Chain of Torsin-1A (Homo sapiens) (O14656 whole entry, looked up): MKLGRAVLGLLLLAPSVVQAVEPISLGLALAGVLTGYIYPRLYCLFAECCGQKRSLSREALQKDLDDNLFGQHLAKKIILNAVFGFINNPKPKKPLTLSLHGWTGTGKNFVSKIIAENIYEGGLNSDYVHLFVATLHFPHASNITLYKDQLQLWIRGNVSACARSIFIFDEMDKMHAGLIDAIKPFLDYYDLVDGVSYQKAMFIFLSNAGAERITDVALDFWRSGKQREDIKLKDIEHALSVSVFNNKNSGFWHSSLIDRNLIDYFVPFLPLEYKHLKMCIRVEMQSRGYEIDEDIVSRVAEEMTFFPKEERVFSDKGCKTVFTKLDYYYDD
`CCOC(=O)C[C@H]1[C@H](OC(=O)c2ccccc2-c2ccccc2)[C@@H](NC(=O)c2ccc3ccccc3c2)c2cc(OCCCO)ccc2N1C(=O)Cc1ccc(OC)cc1` yielded a composite z-score of 0.768.
In turn, `COC(=O)[C@@]1(Cc2ccc(OC)cc2)[C@H]2c3cc(C(=O)N4CCCC4)n(Cc4ccc(Cl)c(C(F)(F)F)c4)c3C[C@H]2CN1C(=O)c1ccccc1` displayed a composite z-score of 1.28.
In the case of `CCCC[C@H]1C[C@@H]1[C@@H]1N(C(C)=O)[C@H](c2cccc(OC)c2)CC12CC2`, the composite z-score is 0.0852.
On to `COc1ccc(CCNC(=O)[C@@H]2c3ccccc3C(=O)N(Cc3ccccc3OC)[C@H]2c2ccc(CO)cc2)cc1`, for which the composite z-score stood at 0.321.
As for `O=C1C=C(c2ccccc2)C(=O)C2=C1CC([C@H]1Oc3ccccc3S(=O)(=O)N3CCC[C@@H]13)=CC2`, the composite z-score was -0.495.
Regarding `COCCOC(=O)N1C(=O)[C@@]2(c3cc(C#Cc4ccc(OC)cc4)ccc31)[C@H](c1ccc(OCCO)cc1)N1[C@H](c3ccccc3)[C@H](c3ccccc3)OC(=O)[C@H]1[C@@H]2C(=O)NC[C@H](O)c1ccccc1`, the composite z-score is 0.603.

The next test concerns Sonic hedgehog protein (Shh). In words: Sonic hedgehog microarray binding compounds – biochemical, small-molecule microarray, 635/667 nm fluorescence, primary screen (AID 1151).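 Further: Shh protein binding to compounds spotted on small-molecule microarray slides; score combines spot fluorescence intensity with signal-to-noise across triplicate slides.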 To be noted: 635 nm fluorescence, higher = more signal.
Consider `CC(C)C(O)C1C=CC2C(=O)NC(=O)C2N1Nc1ccccn1` (configuration not stated), for which the composite z-score was -0.212.
The same measure, in the same setting: the figure for `C=CCC(OC(C)=O)[C@@H]1[C@@H](N(Cc2cccc3ccccc23)C(=O)c2ccc(-c3ccccc3)cc2)c2cc(OCCCO)ccc2N1C(=O)Cc1ccc2ccccc2c1` (some centres not stated) is 0.068; for `COc1cc(CO)cc(I)c1O[C@H]1C=C(C(=O)NCCO)C[C@@H]2O[C@H]12` it is 1.59.
In the case of `CC(C)[Si](C#CCCc1ccccc1)(O[C@H](c1ccccc1)c1cn(Cc2ccccc2)nn1)C(C)C`, the composite z-score amounted to 0.814.
In the case of `O=C1[C@H]2C=C(I)[C@H](C[C@@H]2c2ccccc2)[C@@]12CO2`, the composite z-score amounted to 0.147.
Compound `C=C(/C(=C/C[C@@H](OC(C)=O)c1cccc(OCCO)c1)c1cnc2ccccc2c1)C(C)C` gave a composite z-score of 2.05.
For `COCCOC(=O)N1C(=O)[C@@]2(c3cc(C#CCC(C(=O)OC)C(=O)OC)ccc31)[C@H](C(=O)Nc1nc3ccccc3s1)[C@H]1C(=O)O[C@H](c3ccccc3)[C@H](c3ccccc3)N1[C@@H]2c1ccc(OCCO)cc1`, the composite z-score was 2.23.
`C=CCNC(=O)[C@H]1[C@@H]2C(=O)O[C@@H](c3ccccc3)[C@@H](c3ccccc3)N2[C@@H](c2ccc(OCCO)cc2)[C@]12C(=O)Nc1ccccc12` showed a composite z-score of -0.0035.
`COC(=O)[C@@]1(Cc2ccc(F)cc2)[C@H]2c3cc(C(=O)N(C)C)n(CCc4ccc(O)c(O)c4)c3C[C@H]2CN1C(=O)c1ccccc1` gave a composite z-score of -1.67.
`C=CC[C@@]12N=C(c3ccc(OCCCO)cc3)O[C@@H]1c1ccccc1N(CCC)C2=O`: the composite z-score stood at 1.84.
The compound `O=C(NC1CC1)[C@@H]1c2ccccc2C(=O)N(Cc2ccc(OC(F)(F)F)cc2)[C@H]1c1ccc(CO)cc1` came in with a composite z-score of 0.391.
Regarding `COC(=O)[C@@]1(Cc2ccc(OC)cc2)[C@H]2c3cc(C(=O)N4CCCC4)n(Cc4ccc(C(F)(F)F)nc4)c3C[C@H]2CN1C(=O)c1ccccc1`, the composite z-score is -0.246.
`CCC(CC)C(O)C1C=CC2C(=O)N(c3ccccc3)C(=O)C2N1Nc1ccccc1F` (configuration not stated) showed a composite z-score of -0.455.
`C=C(COC)C(=O)CC[C@@H](OC(C)=O)c1ccccc1OCCO` showed a composite z-score of 2.32.
Regarding `[N-]=[N+]=Nc1ccccc1[C@@H]1OC(c2ccc(OCCCO)cc2)=N[C@]1(CCS(=O)(=O)c1ccccc1)C(=O)NCC(O)CO` (some centres not stated), the composite z-score is -0.475.
Same read-out and setting: to `COCCCNC(=O)[C@@]1(Sc2ccc(C)cc2)CC(=O)N(Cc2ccccc2C(F)(F)F)[C@@H]1c1ccc(CO)cc1I` belongs -1.02; to `COc1ccc([Si](C)(C)[C@H]2[C@H](CC(=O)N3Cc4ccccc4C[C@H]3CO)O[C@@]3(C(=O)N(C)c4ccccc43)[C@@H]2C)cc1`, 2.07; to `CN1C(=O)C2C(C1=O)C1C=C(c3ccc(CO)cc3)C2C(C2CC2)N1C` (configuration not stated), -0.605.
Turning to `COCCCNC(=O)[C@@]1(CCS(=O)(=O)c2ccccc2)COC(c2ccc(OCCCO)cc2)=N1`, the composite z-score is -0.334.
`COC(=O)[C@@]1(Cc2ccc(F)cc2)[C@H]2c3cc(C(=O)N4CCCC4)n(Cc4cc(F)cc5c4OCOC5)c3C[C@H]2CN1C(=O)c1ccccc1` showed a composite z-score of 0.229.
In the case of `O=C1C[C@@](C(=O)NCc2ccccc2)(c2ccc([N+](=O)[O-])cc2)[C@@H](c2ccc(CO)cc2)N1C1CCCCC1`, the composite z-score came to 0.998.
Compound `CCCCC(O)C1C=CC2C(=O)N(c3ccccc3)C(=O)C2N1Nc1ccc([N+](=O)[O-])cc1` (configuration not stated) returned a composite z-score of -0.61.
`CC1CC/C=C\[C@H]2OC34C=CCN(C(C)(C)C)C(=O)[C@H]3N(CCCO)C(=O)[C@@H]4C2C(=O)O1` (some centres not stated) gave a composite z-score of -0.757.
In turn, `CCCCCC1=C2CNC(Cc3ccccc3)(C(=O)OC)C=C2C(C)C1=O` (configuration not stated) showed a composite z-score of -0.695.
On to `CCOC(=O)C1=C[C@@H](C(C)(C)C)N(S(=O)(=O)c2ccc(C)cc2)[C@H]1c1ccc(C#N)cc1`, for which the composite z-score was -0.264.
With `COc1ccc([Si](C)(C)[C@@H]2[C@@H](CC(=O)N(CCO)Cc3ccccc3)O[C@]3(C(=O)N(Cc4ccc(I)cc4)c4ccccc43)[C@H]2C)cc1`, the composite z-score was 2.01.
`C=CCNC(=O)[C@H]1[C@@H]2C(=O)O[C@@H](c3ccccc3)[C@@H](c3ccccc3)N2[C@@H](c2ccccc2OCCO)[C@]12C(=O)N(C(=O)OCCOC)c1ccc(C#Cc3ccc(OC)cc3)cc12`: the composite z-score is 0.168.
`CCOC(=O)C[C@H]1[C@H](OC(=O)c2cc3ccccc3oc2=O)[C@@H](NC(=O)CC(C)C)c2cc(OCCCO)ccc2N1C(=O)Cc1ccc(OC)cc1` had a composite z-score of 0.97.
Same read-out and setting: to `O=C(NC1CC1)[C@@H]1c2ccccc2C(=O)N(CC23CC4CC(CC(C4)C2)C3)[C@H]1c1ccc(CO)cc1` belongs 1.88.
`C=CCN1C(=O)[C@@]2(O[C@@H](CCn3cc([C@H](O)c4ccccc4)nn3)[C@H]([Si](C)(C)c3ccc(OC)cc3)[C@H]2C)c2cc(N3C(=O)c4cccc5cccc3c45)ccc21` returned a composite z-score of -0.339.
As for `CCOC(=O)C[C@H]1[C@H](OC(=O)c2ccccc2-c2ccccc2)[C@@H](NC(=O)c2ccc3ccccc3c2)c2cc(OCCCO)ccc2N1C(=O)Cc1ccc(OC)cc1`, the composite z-score was -0.314.
Regarding `COC(=O)[C@@]1(Cc2ccc(OC)cc2)[C@H]2c3cc(C(=O)N4CCCC4)n(Cc4ccc(Cl)c(C(F)(F)F)c4)c3C[C@H]2CN1C(=O)c1ccccc1`, the composite z-score was -0.152.
For `CCCC[C@H]1C[C@@H]1[C@@H]1N(C(C)=O)[C@H](c2cccc(OC)c2)CC12CC2`, the composite z-score is -0.784.
For the compound `COc1ccc(CCNC(=O)[C@@H]2c3ccccc3C(=O)N(Cc3ccccc3OC)[C@H]2c2ccc(CO)cc2)cc1`, the composite z-score turned out to be 0.126.
In turn, `O=C1C=C(c2ccccc2)C(=O)C2=C1CC([C@H]1Oc3ccccc3S(=O)(=O)N3CCC[C@@H]13)=CC2` yielded a composite z-score of -0.0231.
`COCCOC(=O)N1C(=O)[C@@]2(c3cc(C#Cc4ccc(OC)cc4)ccc31)[C@H](c1ccc(OCCO)cc1)N1[C@H](c3ccccc3)[C@H](c3ccccc3)OC(=O)[C@H]1[C@@H]2C(=O)NC[C@H](O)c1ccccc1` had a composite z-score of 1.5.
